The source of these data is PubChem BioAssay (NCI).

The structures appear in SMILES notation. Compounds without any hit were thinned out: in the full panel of roughly 83,000, 20% have a hit.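 Single-concentration screen, 48 h exposure, 96-well plates. Endpoint: percent growth. Below 10 = active.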 Unmarked numbers belong to inactive results. Active and inactive are the calls of the source.

Among the test systems are SR leukemia; RPMI-8226 leukemia; OVCAR-8 ovarian; OVCAR-5 ovarian; OVCAR-4 ovarian; SK-OV-3 ovarian; IGROV1 ovarian; OVCAR-3 ovarian; HS 578T breast; NCI/ADR-RES ovarian.
Holding throughout (test): NCI-60 one-dose screen, 48 h (100 = growth as untreated, 0 = no growth, -100 = all killed)
Common to all, as to conditions: 10 µM unless noted

`O=C(Nc1cccc(Cl)c1)Oc1c(Br)c(Br)c(Br)c(Br)c1Br`: the growth is 107% in the experiment with SR leukemia; 73.2% in the experiment on RPMI-8226 leukemia; 88.9% in the experiment on OVCAR-8 ovarian; 102% with OVCAR-5 ovarian; 95.4% in the experiment with OVCAR-4 ovarian; 62.6% in the experiment on SK-OV-3 ovarian. Further, the growth in the experiment with IGROV1 ovarian is 107%; in the experiment on OVCAR-3 ovarian, 88.5%; in the experiment on HS 578T breast it was 84.3%; with NCI/ADR-RES ovarian, 96.4%.

`CCCCCCCCOC(=O)c1ccc(O)c(OC)c1`: the growth in the experiment with SR leukemia is 85.3%; with RPMI-8226 leukemia, 89.2%; in the experiment on OVCAR-8 ovarian it was 96.3%; in the experiment on OVCAR-5 ovarian, 107%; in the experiment with OVCAR-4 ovarian it was 78.2%; with SK-OV-3 ovarian it was 103%. In addition, the growth with IGROV1 ovarian was 59.8%; with OVCAR-3 ovarian, 101%; in the experiment with HS 578T breast it was 97.8%; in the experiment with NCI/ADR-RES ovarian it was 96%.

Consider `Cc1nn(-c2ccccc2)c(N2CCOCC2)c1/C=N/N=c1\sc2ccccc2n1C`, for which the growth is 36.7% with SR leukemia; 52.9% in the experiment with RPMI-8226 leukemia; 93.9% in the experiment on OVCAR-8 ovarian; 82% in the experiment with OVCAR-5 ovarian; 98.6% with OVCAR-4 ovarian; 76.9% in the experiment with SK-OV-3 ovarian. Besides, the growth in the experiment on IGROV1 ovarian is 89.5%; in the experiment with OVCAR-3 ovarian, 104%; with HS 578T breast, 91.2%; with NCI/ADR-RES ovarian it was 94.9%.

For `N#Cc1c(NC(=O)c2cccc(Br)c2)sc2c1CCCC2`, the growth is 31.9% with SR leukemia; 77.8% in the experiment on RPMI-8226 leukemia; 81.9% in the experiment with OVCAR-8 ovarian; 90.5% in the experiment on OVCAR-5 ovarian; 75.1% with OVCAR-4 ovarian; 85.2% with SK-OV-3 ovarian. For the same compound, the growth in the experiment with IGROV1 ovarian is 67.4%; with OVCAR-3 ovarian it was 95%; with HS 578T breast it was 80.7%; in the experiment on NCI/ADR-RES ovarian, 76.8%.

As for `Clc1ccc(C2CC(c3cccc(Nc4ccncc4)c3)=NN2c2ccccc2)cc1` (stereo not given), the growth with SR leukemia was 2.19% (active); in the experiment on RPMI-8226 leukemia, 1.08% (active); with OVCAR-8 ovarian, -7.33% (active); in the experiment on OVCAR-5 ovarian, 82.6%; in the experiment on OVCAR-4 ovarian, 45.5%; with SK-OV-3 ovarian, 81.4%. Further, the growth was 25.9% in the experiment on IGROV1 ovarian, 64.4% in the experiment on OVCAR-3 ovarian, 83.9% with HS 578T breast and 78.8% in the experiment on NCI/ADR-RES ovarian.

As to `O=S(=O)(c1ccccc1)N1CCCc2ccccc21`, the growth in the experiment with SR leukemia is 103%; in the experiment on RPMI-8226 leukemia it was 93.1%; in the experiment on OVCAR-8 ovarian it was 99%; in the experiment on OVCAR-5 ovarian it was 103%; in the experiment on OVCAR-4 ovarian, 113%; in the experiment on SK-OV-3 ovarian it was 105%. The growth with IGROV1 ovarian is 99.5%; in the experiment with OVCAR-3 ovarian, 102%; in the experiment with HS 578T breast, 93.2%; with NCI/ADR-RES ovarian, 107%.

`CC(C)Cc1ccc(C(C)C(=O)NCc2ccc(Cn3c(=O)sn(-c4ccc(Cl)cc4)c3=O)cc2)cc1` (stereo not given): the growth in the experiment on SR leukemia was 72.2%; in the experiment on RPMI-8226 leukemia, 83.9%; in the experiment with OVCAR-8 ovarian, 79.5%; in the experiment with OVCAR-5 ovarian, 89.3%; in the experiment with OVCAR-4 ovarian, 47.4%; with SK-OV-3 ovarian, 92%. The growth with IGROV1 ovarian is 92.2%; in the experiment on OVCAR-3 ovarian, 91.5%; in the experiment with HS 578T breast it was 71.8%; in the experiment with NCI/ADR-RES ovarian it was 90.3%.

Take `Cc1c2c(cc[n+]1Cc1ccc(F)cc1)c1ccc(OCc3cccc(F)c3)cc1n2Cc1cccc(F)c1`: the growth is -48.7% (active) in the experiment with SR leukemia; -33% (active) in the experiment on RPMI-8226 leukemia; -81.6% (active) with OVCAR-8 ovarian; 4.86% (active) in the experiment on OVCAR-5 ovarian; -80.8% (active) with OVCAR-4 ovarian; 2.43% (active) in the experiment on SK-OV-3 ovarian. Further, the growth is -67.4% (active) with IGROV1 ovarian, -98.5% (active) with OVCAR-3 ovarian, -40.9% (active) in the experiment on HS 578T breast and 85% in the experiment with NCI/ADR-RES ovarian.

Take `CCC1(CC)NC(=O)c2c(c3ccc(Cl)c(Cl)c3n2C)C1C#N` (stereo not given): the growth with SR leukemia was 5.94% (active); with RPMI-8226 leukemia, 88.6%; in the experiment with OVCAR-8 ovarian, 93.6%; in the experiment with OVCAR-5 ovarian it was 81.4%; in the experiment on OVCAR-4 ovarian it was 91.8%; in the experiment on SK-OV-3 ovarian it was 91.7%. Further, the growth is 74.6% with IGROV1 ovarian, 94.6% in the experiment on OVCAR-3 ovarian, 97.1% with HS 578T breast and 91.5% in the experiment with NCI/ADR-RES ovarian.

`C=C(C)[C@@H]1CC[C@]2(C(=O)NCC(=O)OC)CC[C@]3(C)[C@H](CC[C@@H]4[C@@]5(C)Cc6c([nH]c7ccccc67)C(C)(C)[C@@H]5CC[C@]43C)[C@@H]12`: the growth was 47% with SR leukemia; 53.2% in the experiment with RPMI-8226 leukemia; 85.4% in the experiment with OVCAR-8 ovarian; 100% in the experiment with OVCAR-5 ovarian; 66.5% with OVCAR-4 ovarian; 84.5% with SK-OV-3 ovarian. Besides, the growth with IGROV1 ovarian is 85.1%; in the experiment on OVCAR-3 ovarian, 64.6%; in the experiment with HS 578T breast, 95%; in the experiment with NCI/ADR-RES ovarian, 91%.

On to `CCCCCOc1ccc(/C=N/Nc2cc(C)nc3ccc(Br)cc23)cc1`, for which the growth with SR leukemia was -9.53% (active); in the experiment with RPMI-8226 leukemia, -8.25% (active); in the experiment with OVCAR-8 ovarian, -46.3% (active); in the experiment on OVCAR-5 ovarian, 106%; in the experiment with OVCAR-4 ovarian, 4.88% (active); with SK-OV-3 ovarian, 102%. Further, the growth is -11.7% (active) in the experiment with IGROV1 ovarian, -83.2% (active) in the experiment with OVCAR-3 ovarian, 85.5% in the experiment on HS 578T breast and 63.6% in the experiment on NCI/ADR-RES ovarian.

As for `Cc1c2c(cc[n+]1Cc1ccccc1)c1ccc(OCC3CCCCC3)cc1n2CC1CCCCC1`, the growth with SR leukemia was -57.7% (active); in the experiment on RPMI-8226 leukemia, -45.2% (active); with OVCAR-8 ovarian, -90.1% (active); with OVCAR-5 ovarian it was -95.5% (active); in the experiment with OVCAR-4 ovarian, -94.3% (active); with SK-OV-3 ovarian, -53.4% (active). The growth with IGROV1 ovarian was -70.6% (active); with OVCAR-3 ovarian it was -100% (active); in the experiment on HS 578T breast, -36.2% (active); in the experiment on NCI/ADR-RES ovarian, 31.5%.

Consider `Clc1cc(Cl)cc(N2N=C(c3cccc(Nc4ccncc4)c3)CC2c2ccccc2)c1` (stereo not given), for which the growth with SR leukemia is 5.16% (active); in the experiment with RPMI-8226 leukemia, 28.5%; in the experiment on OVCAR-8 ovarian, 2.42% (active); in the experiment with OVCAR-5 ovarian it was 80.4%; with OVCAR-4 ovarian, 55.7%; in the experiment on SK-OV-3 ovarian, 84.7%. Also, the growth in the experiment with IGROV1 ovarian is 39.5%; with OVCAR-3 ovarian, 67.4%; in the experiment on HS 578T breast it was 80.2%; in the experiment on NCI/ADR-RES ovarian it was 72.1%.
